Experimental data: PubChem BioAssay AID1159580 (chemical genetic matrix, 2015)
Several values for one entry are separate records, joined by “and”; a condition that tells them apart may be missing. Equal entries are not always repeated. Hit rate of the full screen: of about 5,500 compounds, about 2,000 (36%) were called active. Not shown: some 18% with an inconclusive outcome. No stated cut-off is given here; in the data, active means normalized growth mostly below about 0.91 (no sharp cut-off); inconclusive means no clear call, values can overlap the other calls; inactive means mostly above about 0.92. Some of the results follow.

Test: chemical genetic growth profiling, strain panel (AID 1159580);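 further: tested at 20 µM; growth read once vehicle control cultures reached saturation at 30 °C; 1 = growth at the plate median or of vehicle wells; lower values mean less growth of the strain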
Settings: growth OD

Measured: normalized growth

CC(C[N+](C)(C)C)OC(N)=O (centres undefined)
inactive: S. cerevisiae deletion strains, locus YJR066W, strain TOR1, active compounds read low 0.993 | S. cerevisiae deletion strains, locus YKL009W, strain mrt4, active compounds read low 0.934 | S. cerevisiae deletion strains, locus YKL068W, active compounds read low 0.991 | S. cerevisiae deletion strains, locus YKL085W, strain MDH1 (second series), active compounds read low 0.996 | S. cerevisiae deletion strains, locus YKL085W, strain MDH1, active compounds read low 0.996 | S. cerevisiae deletion strains, locus YKL160W, strain elf1, active compounds read low 1.01 | S. cerevisiae deletion strains, locus YKL190W, strain CNB1, active compounds read low 1 | S. cerevisiae deletion strains, locus YKR001C, strain vps1, active compounds read low 0.96 | S. cerevisiae deletion strains, locus YKR026C, strain gcn3, active compounds read low 1.02 | S. cerevisiae deletion strains, locus YKR091W, strain srl3, active compounds read low 1.02 | S. cerevisiae deletion strains, locus YLL001W, strain dnm1, active compounds read low 1.03 | S. cerevisiae deletion strains, locus YLL026W, active compounds read low 1.01 | S. cerevisiae deletion strains, locus YLL041C, strain sdh2, active compounds read low 1.04 | S. cerevisiae deletion strains, locus YLR027C, strain aat2, active compounds read low 1.03 | S. cerevisiae deletion strains, locus YLR039C, strain RIC1, active compounds read low 0.952 | S. cerevisiae deletion strains, locus YLR058C, strain SHM2, active compounds read low 0.991 | S. cerevisiae deletion strains, locus YLR102C, strain apc9, active compounds read low 0.983 | S. cerevisiae deletion strains, locus YLR113W, strain HOG1, active compounds read low 0.957 | S. cerevisiae deletion strains, locus YLR221C, strain rsa3, active compounds read low 1.04 | S. cerevisiae deletion strains, locus YLR258W, strain gsy2, active compounds read low 1.04 | S. cerevisiae deletion strains, locus YLR262C, strain YPT6 (second series), active compounds read low 1.02 | S. cerevisiae deletion strains, locus YLR262C, strain YPT6, active compounds read low 0.939 | S. cerevisiae deletion strains, locus YLR268W, strain sec22, active compounds read low 0.973 | S. cerevisiae deletion strains, locus YLR320W, strain mms22, active compounds read low 1.03 | S. cerevisiae deletion strains, locus YLR330W, strain CHS5, active compounds read low 0.994 | S. cerevisiae deletion strains, locus YLR342W, strain FKS1 (second series), active compounds read low 1.06 | S. cerevisiae deletion strains, locus YLR342W, strain FKS1, active compounds read low 1.02 | S. cerevisiae deletion strains, locus YLR357W, strain rsc2, active compounds read low 1.02 | S. cerevisiae deletion strains, locus YLR370C, strain arc18, active compounds read low 1.03 | S. cerevisiae deletion strains, locus YLR371W, strain rom2, active compounds read low 0.976 | S. cerevisiae deletion strains, locus YLR384C, strain iki3, active compounds read low 1.03 | S. cerevisiae deletion strains, locus YLR418C, strain cdc73, active compounds read low 0.953 | S. cerevisiae deletion strains, locus YML016C, strain PPZ1, active compounds read low 0.995 | S. cerevisiae deletion strains, locus YML032C, strain rad52, active compounds read low 0.983 | S. cerevisiae deletion strains, locus YML120C, strain ndi1, active compounds read low 1.03 | S. cerevisiae deletion strains, locus YML124C, strain tub3, active compounds read low 0.986 | S. cerevisiae deletion strains, locus YMR058W, strain fet3, active compounds read low 1.03 | S. cerevisiae deletion strains, locus YMR078C, strain ctf18, active compounds read low 0.97 | S. cerevisiae deletion strains, locus YMR125W, strain sto1, active compounds read low 1.05 | S. cerevisiae deletion strains, locus YMR129W, active compounds read low 1.03 | S. cerevisiae deletion strains, locus YMR205C, strain PFK2, active compounds read low 0.998 | S. cerevisiae deletion strains, locus YMR223W, strain ubp8, active compounds read low 0.987 | S. cerevisiae deletion strains, locus YMR231W, strain pep5, active compounds read low 1.02 | S. cerevisiae deletion strains, locus YMR307W, strain GAS1, active compounds read low 1.09 | S. cerevisiae deletion strains, locus YNL067W, strain RPL9B, active compounds read low 0.98 | S. cerevisiae deletion strains, locus YNL071W, strain lat1, active compounds read low 1.01 | S. cerevisiae deletion strains, locus YNL128W, strain TEP1, active compounds read low 0.975 and 0.99 | S. cerevisiae deletion strains, locus YNL153C, strain GIM3, active compounds read low 0.995 | S. cerevisiae deletion strains, locus YNL175C, strain NOP13, active compounds read low 0.997 | S. cerevisiae deletion strains, locus YNL183C, strain NPR1, active compounds read low 0.96 | S. cerevisiae deletion strains, locus YNL197C, strain WHI3, active compounds read low 1 | S. cerevisiae deletion strains, locus YNL209W, strain ssb2, active compounds read low 1.03 | S. cerevisiae deletion strains, locus YNL224C, strain SQS1, active compounds read low 0.995 | S. cerevisiae deletion strains, locus YNL233W, strain BNI4, active compounds read low 0.999 | S. cerevisiae deletion strains, locus YNL248C, strain rpa49, active compounds read low 1.01 | S. cerevisiae deletion strains, locus YNL250W, strain rad50, active compounds read low 1 | S. cerevisiae deletion strains, locus YNL271C, strain bni1, active compounds read low 0.973 | S. cerevisiae deletion strains, locus YNL298W, strain CLA4, active compounds read low 0.976 | S. cerevisiae deletion strains, locus YNL307C, strain MCK1, active compounds read low 0.97 | S. cerevisiae deletion strains, locus YNL322C, strain KRE1 (second series), active compounds read low 1.01 | S. cerevisiae deletion strains, locus YNL322C, strain KRE1, active compounds read low 0.992 | S. cerevisiae deletion strains, locus YNR049C, strain mso1, active compounds read low 1.01 | S. cerevisiae deletion strains, locus YNR052C, strain pop2, active compounds read low 0.982 | S. cerevisiae deletion strains, locus YOL006C, strain TOP1, active compounds read low 1.02 | S. cerevisiae deletion strains, locus YOL012C, strain htz1 0.744 | S. cerevisiae deletion strains, locus YOL147C, strain pex11, active compounds read low 0.987 | S. cerevisiae deletion strains, locus YOR001W, strain rrp6, active compounds read low 1.03 | S. cerevisiae deletion strains, locus YOR061W, strain CKA2, active compounds read low 0.99 | S. cerevisiae deletion strains, locus YOR069W, strain VPS5, active compounds read low 0.987 | S. cerevisiae deletion strains, locus YOR070C, strain gyp1, active compounds read low 1.03 | S. cerevisiae deletion strains, locus YOR080W, strain dia2, active compounds read low 1.04 | S. cerevisiae deletion strains, locus YOR083W, strain WHI5 (second series), active compounds read low 0.996 | S. cerevisiae deletion strains, locus YOR083W, strain WHI5, active compounds read low 0.976 | S. cerevisiae deletion strains, locus YOR106W, strain vam3, active compounds read low 1.05 | S. cerevisiae deletion strains, locus YOR136W, strain idh2, active compounds read low 0.968 | S. cerevisiae deletion strains, locus YOR144C, strain elg1, active compounds read low 0.985 | S. cerevisiae deletion strains, locus YOR184W, strain ser1, active compounds read low 0.976 | S. cerevisiae deletion strains, locus YOR231W, strain MKK1, active compounds read low 0.979 | S. cerevisiae deletion strains, locus YOR265W, strain rbl2, active compounds read low 1.02 | S. cerevisiae deletion strains, locus YOR270C, strain vph1, active compounds read low 1.05 | S. cerevisiae deletion strains, locus YOR290C, strain snf2, active compounds read low 1.02 | S. cerevisiae deletion strains, locus YOR316C, strain cot1, active compounds read low 0.977 | S. cerevisiae deletion strains, locus YPL051W, strain arl3, active compounds read low 1.02 | S. cerevisiae deletion strains, locus YPL055C, strain LGE1, active compounds read low 0.998 | S. cerevisiae deletion strains, locus YPL078C, strain atp4, active compounds read low 1.02 | S. cerevisiae deletion strains, locus YPL106C, strain sse1, active compounds read low 1.06 | S. cerevisiae deletion strains, locus YPL240C, strain hsp82, active compounds read low 1.02 | S. cerevisiae deletion strains, locus YPL256C, strain CLN2, active compounds read low 0.976 | S. cerevisiae deletion strains, locus YPR119W, strain clb2, active compounds read low 0.985 | S. cerevisiae deletion strains, locus YPR141C, strain kar3, active compounds read low 0.986 | S. cerevisiae deletion strains, locus YPR163C, strain tif3, active compounds read low 0.979 | S. cerevisiae deletion strains, locus YPR167C, strain met16, active compounds read low 0.98 | S. cerevisiae deletion strains, strain wtn01, active compounds read low 1 | S. cerevisiae strains, strain wild type, active compounds read low 0.994
